Key:
Type in all cases: functional
[1] = target: Solute carrier family 2, facilitated glucose transporter member 1 (Homo sapiens) (UniProt P11166); assay: ST_JUDE_LEISH: Cytotoxicity at 2uM final concentration against transgenic Leishmania Mexicana promastigotes LmGLUT1 that are glucose transport deficient and complemented with the human glucose transporter GLUT1. Activity is measured by DNA content using SYBR green in vitro
[2] = target: Hexose transporter 1 (Plasmodium falciparum) (UniProt O97467); assay: ST_JUDE_LEISH: Cytotoxicity at 2uM final concentration against transgenic Leishmania Mexicana promastigotes LmPfHT that are glucose transport deficient and complemented with the Plasmodium falciparum hexose transporter. Activity is measured by DNA content using SYBR green in vitro
[3] = target: Glucose transporter (Leishmania mexicana) (UniProt O61059); assay: ST_JUDE_LEISH: Cytotoxicity at 2uM final concentration against transgenic Leishmania Mexicana promastigotes LmGT2 that are glucose transport deficient and complemented with the L. Mexicana glucose transporter 2. Activity is measured by DNA content using SYBR green in vitro

Solute carrier family 2, facilitated glucose transporter member 1 (Homo sapiens), sequence (P11166 whole entry): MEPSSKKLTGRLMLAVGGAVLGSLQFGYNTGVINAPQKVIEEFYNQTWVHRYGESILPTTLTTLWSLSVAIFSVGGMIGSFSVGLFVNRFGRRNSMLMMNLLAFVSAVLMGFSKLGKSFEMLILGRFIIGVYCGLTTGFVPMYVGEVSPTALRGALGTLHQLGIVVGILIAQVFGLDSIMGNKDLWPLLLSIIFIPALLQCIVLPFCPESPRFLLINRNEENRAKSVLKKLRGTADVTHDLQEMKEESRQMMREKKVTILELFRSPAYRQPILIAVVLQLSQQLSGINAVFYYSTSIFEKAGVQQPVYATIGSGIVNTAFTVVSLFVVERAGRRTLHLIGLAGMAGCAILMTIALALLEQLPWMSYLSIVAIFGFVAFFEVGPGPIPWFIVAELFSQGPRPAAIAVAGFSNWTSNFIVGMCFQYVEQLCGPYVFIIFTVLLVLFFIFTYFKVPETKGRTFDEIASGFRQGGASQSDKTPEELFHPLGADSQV

SMILES | inhibition [1] [%] | inhibition [2] [%] | inhibition [3] [%]
Cc1n[nH]c2ccc(-c3cc(OC[C@@H](N)Cc4ccccc4)cnc3-c3ccccc3OCc3cccc(F)c3)cc12 | 9.75 | 1.05 | -0.42
CC1CCN(c2nc(C(=O)NCCc3ccc(Cl)c(Cl)c3)c(C(C)C)s2)CC1 | 0.93 | 0.99 | 2.67
O=C(c1cc(-c2ccccc2)n[nH]1)N1CCN(S(=O)(=O)c2ccc(Cl)s2)CC1 | 4.06 | 1.3 | 2.66
CCOC(=O)c1ccc(NC(=O)NNC(=O)c2ccc(CCN3CCC(c4nc(COCC(F)(F)F)c(-c5ccc(F)cc5)o4)CC3)cc2)cc1 | 1.09 | 1.22 | 0.84
CCN(CCCN1CCCCC1)c1cc(C)nc(Nc2ccc(C(C)C)cc2)n1 | -0.68 | 1.56 | 2.4
COc1ccc(CCNCCCCCCNCCc2ccc(OC)c(OC)c2Cl)c(Cl)c1OC | 0.05 | -0.34 | 0.35
